# SRC2 inh = human SRC2 (NCOA2) inhibition; Q15596; HEK293 GAL4-SRC2 luciferase reporter, luminescence; inhibition, % at 9 µM; actives 0.17% (n = 370,000); AID 651957;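 active = inhibition above the mean inhibition of all tested compounds plus 3 SD, set per campaign, cut at about 52% in these data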;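 note: 0% = DMSO treated cells and 100% = cells given Gossypol at 36 µM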
# NCOA3 inh = inhibitors of human steroid receptor coactivator 3 (SRC3). Q9Y6Q9. HEK293 GAL4-SRC3 luciferase reporter, luminescence. inhibition, % at 3.6 µM. actives 0.17% (n = 360,000);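 active = inhibition above a per-campaign cutoff, the mean of all compounds plus 3 SD, cut at about 60% in these data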;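 note: 0% = DMSO-treated cells and 100% = gossypol-treated cells at 36 µM; higher means less SRC3-driven luciferase light from the GAL4 reporter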
# LRH-1 inv ag = suppresses constitutive activity of human LRH-1; AID 602396; O00482; HEK293T StAR-luciferase reporter, LRH-1 transfected, 24 h; actives 0.13% (n = 360,000); inhibition, % at 3.6 µM;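 active = inhibition above the mean inhibition of all tested compounds plus 3 SD, cut at about 73% in these data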;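 note: 0% = DMSO wells and 100% = reporter-only cells lacking LRH-1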
# GalR3 antagonist = antagonists of human GalR3; HEK293 GalR3-CNG cAMP membrane potential fluorescence; galR3 body fused to GalR1 C-terminus; inhibition, % at 3 µM; AID 651719; actives 0.44% (n = 360,000); O60755;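 active = inhibition above the screen-wide average plus 3 SD, cut at about 13% in these data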;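 note: forskolin and galanin both at EC90 stimulate the cells; cAMP rise reported by CNG channel membrane potential dye signal; 0% = forskolin plus galanin with DMSO and 100% = forskolin alone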
# Target sequence (O60755 1-299 limits assumed): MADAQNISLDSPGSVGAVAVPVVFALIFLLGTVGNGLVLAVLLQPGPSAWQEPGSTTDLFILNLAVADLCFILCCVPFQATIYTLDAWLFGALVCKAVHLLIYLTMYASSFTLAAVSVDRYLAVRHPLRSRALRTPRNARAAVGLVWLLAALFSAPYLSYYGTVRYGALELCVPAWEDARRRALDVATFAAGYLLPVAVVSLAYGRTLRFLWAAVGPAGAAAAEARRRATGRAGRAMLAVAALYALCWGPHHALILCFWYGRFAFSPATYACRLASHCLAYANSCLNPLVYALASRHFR
# COUP-TFII inh = NR2F2 (human) inhibition, primary screen. inhibition, % at 8.6 µM. P24468. actives 0.7% (n = 370,000). HEK293T NGFI-A luciferase reporter, luminescence;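 active = inhibition above a per-plate cutoff, mean inhibition of test wells between control levels plus 3 SD, cut at about 38% in these data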;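 note: cells cotransfected with COUP-TFII expression vector driving the NGFI-A reporter; 0% = median of COUP-TF2 test wells and 100% = reporter-only cells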
# SRC1 inh = inhibits human SRC1 coactivator. inhibition, % at 3.6 µM. actives 0.12% (n = 360,000). HEK293 GAL4-SRC1 luciferase reporter, luminescence. Q15788. AID 588354;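 active = inhibition above the campaign mean plus 3 SD, with each screening campaign given its own cutoff, cut at about 60% in these data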;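 note: 0% = DMSO treated cells and 100% = gossypol at 36 µM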
# The depositor's hits bear a star; · = no result shown. Rows were chosen to be rich in hits. Some 1.1% of all compounds tested hit in one or more screens of this group.
SMILES,SRC2 inh,NCOA3 inh,LRH-1 inv ag,GalR3 antagonist,COUP-TFII inh,SRC1 inh
CC(=O)C1=C(c2ccc(Br)cc2)C(=O)c2ccccc2C1=O,70*,92*,85*,-2,71*,91*
Cc1ccc(NC(=O)COC(=O)CCc2c[nH]c3ccccc23)cc1,-6,13,10,-5,4,-4
COc1cccc(N2CCN(c3c(C#N)c(C(F)(F)F)nn3C)CC2)c1,35,31,-7,-5,51*,36
COc1cc(C=NO)nc(-c2ccccn2)c1,33,86*,84*,-7,-23,79*
CC(=O)c1ccc(NC(=O)C(C)OC(=O)c2ccc(Br)o2)cc1 (stereo not drawn),-7,5,-3,-2,-3,-1
COc1ccc(OC)c(-n2c(-c3cc(-c4ccc(F)cc4)n[nH]3)n[nH]c2=S)c1,3,-6,16,15*,3,1
Cc1cc(NC(=O)c2ccccc2)c(Cl)cc1N,66*,6,0,-12,16,5
CCCCc1c(-c2ccccc2OC)ncn1Cc1ccc(OC)cc1,-17,·,·,-7,17,·
Cc1cc(C(=O)N2CCN(c3ccccn3)CC2)no1,2,89*,1,-7,1,11
N=c1c2c(-c3ccccc3)c(-c3ccccc3)n(Cc3ccco3)c2ncn1CCO,-62,63*,43,-13,-4,41
Nc1ncnc(N2CCc3ccccc32)c1[N+](=O)[O-],44,65*,33,0,35,73*
Cc1cc(N)n2ncc(-c3ccc(F)cc3)c2n1,-36,-91,-151,-5,-42,-98
Cc1ccc2nc(C(F)(F)F)c(C#N)c(N)c2c1,54*,36,25,-7,34,38
CN(C)C=Nc1nc2c(Br)ccc(Br)c2cc1C(=O)NCC(C)(C)C,3,·,·,·,5,·
O=C(NCc1cccs1)c1nc2c(nnn2Cc2ccccc2Cl)c(=O)[nH]1,56*,90*,101*,-8,65*,43
Cc1oc(-c2ccc(Cl)cc2)nc1CN1CCC(C(=O)N2CCN(Cc3ccccc3)CC2)CC1,-12,2,-5,-5,39*,3
O=C(NC1CCCCC1)C(c1ccc(F)cc1)N(CCCN1CCOCC1)C(=O)c1ccc(CN2CCOCC2)o1 (stereo not drawn),0,-5,21,-8,-4,93*
CC[C@@]1(O)C(=O)OCc2c1cc1n(c2=O)Cc2cc3c(CN(C)C)c(O)ccc3nc2-1,45,71*,86*,·,-5,22
COc1ccc(-n2c(-c3ccc(Cl)cc3)c[n+]3c2CCCCC3)cc1,24,12,10,-5,29,2
Cc1c(C(=O)N(Cc2ccc(F)cc2)C2CCS(=O)(=O)C2)oc2ccccc12 (stereo not drawn),-4,19,94*,-8,23,-30
CCC(C)[C@@H](C(=O)OC)N(Cc1cn(Cc2ccccc2)nn1)S(=O)(=O)c1ccccc1Br (stereo partly drawn),-3,·,·,·,2,·
C[n+]1c(-c2ccccc2)cc2c(=Cc3ccccc3)c3ccccc3n21,2,62*,58,-5,31,27
Clc1ccc(SCNc2ccccc2Cl)cc1,5,-4,15,-4,39*,-49
CN(C)[C@H]1CCN(c2ccc3c(c2)OCCCN(C2CC2)S3(=O)=O)C1,-27,·,·,·,-11,·
CN(C)S(=O)(=O)c1ccc2nc(NC(=O)c3cccnc3)sc2c1,-68,-52,-82,-3,-14,-90
O=C(CCc1ccccc1)c1ccc2c(c1)OCCCO2,-56,-93,-136,-4,-32,-207
O=S(=O)(c1ccc(NC(=S)NCc2cccnc2)cc1)N1CCCCC1,48,46,73*,-3,18,67*
N#Cc1ccc(Cn2ccc3ccc(-c4ccc5ccn(C(=O)C6CC6)c5c4)cc32)cc1,-3,·,·,·,1,·

# High-throughput results deposited in PubChem BioAssay by The Scripps Research Institute Molecular Screening Center.
